36 molecules from PubChem BioAssay (Tox21) can be followed below.

Each structure is given as a SMILES string. Where “and” joins values, the source holds several entries; their conditions need not be identical. Identical values can stand only once. Results filed as inconclusive are left out. More than one record can exist for a structure, and the calls need not agree. Calls of active or inactive are those of the source. Unless noted, calls follow the shape of the dose curve; as a rule, active = well fitted curve in the direction sought with a large enough effect in the repeat runs; inconclusive = weak or mixed curves; inactive = no such curve, though single readings can be large; an effect the other way counts as inactive or inconclusive.

The nature of test [1]: qHTS assay to identify small molecule antagonists of the thyroid receptor (TR) signaling pathway - cell viability counter screen (AID 743064). Also: nearly all actives have a fitted effect of over 50% in size. Also: potency is read from the fitted curve at half-maximal effect. Put shortly: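 In rat pituitary GH3.TRE-Luc reporter cells co-exposed to compound and 1 nM T3 for 23.5 h, cytotoxicity was assessed with CellTiter-Fluor in the same wells, read by fluorescence.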
(qHTS replaces the single test concentration by a dilution series.)

A short description of test [2]: qHTS assay to identify small molecule antagonists of the thyroid receptor (TR) signaling pathway (AID 743065). Also: series mostly up to about 70 µM; nearly all actives have a fitted effect of over 55% in size. Put shortly:
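Antagonism measured as loss of luciferase signal in GH3 cells stably carrying a TRE-luciferase reporter, co-treated with compound and T3 (1 nM final) for 23.5 h at 37 C. Viability was read in the same well by CellTiter-Fluor.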

Test [3] relates to thyroid hormone receptor (rat, GH3 cells). The test can be described thus: qHTS assay to identify small molecule agonists of the thyroid receptor (TR) signaling pathway (AID 743066; calls by dose curve).
Test [4] is described as follows: qHTS assay to identify small molecule antagonists of the estrogen receptor alpha (ER-alpha) signaling pathway - cell viability counter screen (AID 743074; calls by dose curve;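 also: HEK293 cells carrying ER-alpha-UAS-bla reporter stimulated with 17beta-estradiol; nearly all actives have a fitted effect of over 45% in size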).
Test [5] can be described thus: qHTS assay to identify small molecule antagonists of the estrogen receptor alpha (ER-alpha) signaling pathway using the BG1 cell line - cell viability counter screen (AID 743081).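 Also: compound given together with 17beta-estradiol as the ER stimulus; series mostly up to about 70 µM; nearly all actives have a fitted effect of over 45% in size.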
The target of another test is Aromatase (Homo sapiens) (UniProt P11511). In words: qHTS assay to identify aromatase inhibitors (AID 743083). Also: nearly all actives have a fitted effect of over 55% in size. Also: potency is read from the fitted curve at half-maximal effect.
Test [6] deals with Estrogen receptor (Homo sapiens) (UniProt P03372). In words: qHTS assay to identify small molecule agonists of the estrogen receptor alpha (ER-alpha) signaling pathway (AID 743075; calls by dose curve).
For test [7] the target is unchanged. The test can be described thus: qHTS assay to identify small molecule agonists of the estrogen receptor alpha (ER-alpha) signaling pathway using the BG1 cell line (AID 743079). Also: nearly all actives have a fitted effect of over 20% in size.
Test [8] has the same target. The test can be described thus: qHTS assay to identify small molecule antagonists of the estrogen receptor alpha (ER-alpha) signaling pathway (AID 743069; active = well fitted curve in the direction sought with a large enough effect in the signal ratio in the repeat runs, not every such curve was filed as active; the % refers to the signal ratio). In short, it runs like this:
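Compound effects are measured against 17beta-estradiol stimulation in HEK293 cells with a UAS-controlled beta-lactamase reporter for ER-alpha. Exposure lasts 18 hr at 37C; LiveBLAzer B/G FRET substrate follows for 2 hr at room temperature.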

Test [9] in a line: qHTS assay to identify small molecule antagonists of the estrogen receptor alpha (ER-alpha) signaling pathway using the BG1 cell line (AID 743080; calls by dose curve;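 also: BG1 cells stimulated with 17beta-estradiol alongside compound; series mostly up to about 70 µM; nearly all actives have a fitted effect of over 25% in size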). In short, it runs like this:
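Seeding, 24 h rest, compound transfer from DMSO, 17beta-estradiol addition, 21.5 h incubation, CellTiter-Fluor (30 min, 37 C), then ONE-Glo (30 min, room temperature): this sequence was run on BG1-Luc-4E2 reporter cells.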

Sequence of Aromatase (Homo sapiens) (P11511 whole entry, looked up): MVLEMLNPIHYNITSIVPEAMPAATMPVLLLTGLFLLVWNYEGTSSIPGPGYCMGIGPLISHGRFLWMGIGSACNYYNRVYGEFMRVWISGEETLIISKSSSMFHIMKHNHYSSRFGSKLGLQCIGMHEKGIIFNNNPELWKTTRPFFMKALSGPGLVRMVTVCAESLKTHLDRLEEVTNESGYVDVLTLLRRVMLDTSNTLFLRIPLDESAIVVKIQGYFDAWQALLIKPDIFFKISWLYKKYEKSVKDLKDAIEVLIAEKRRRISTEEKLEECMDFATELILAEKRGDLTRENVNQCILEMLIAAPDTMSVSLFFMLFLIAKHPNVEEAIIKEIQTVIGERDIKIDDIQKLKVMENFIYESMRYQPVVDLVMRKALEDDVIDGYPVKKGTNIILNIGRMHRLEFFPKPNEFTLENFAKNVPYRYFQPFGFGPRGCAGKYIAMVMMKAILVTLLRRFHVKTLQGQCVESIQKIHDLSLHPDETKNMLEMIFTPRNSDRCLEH
Sequence of Estrogen receptor (Homo sapiens) (P03372 whole entry, looked up): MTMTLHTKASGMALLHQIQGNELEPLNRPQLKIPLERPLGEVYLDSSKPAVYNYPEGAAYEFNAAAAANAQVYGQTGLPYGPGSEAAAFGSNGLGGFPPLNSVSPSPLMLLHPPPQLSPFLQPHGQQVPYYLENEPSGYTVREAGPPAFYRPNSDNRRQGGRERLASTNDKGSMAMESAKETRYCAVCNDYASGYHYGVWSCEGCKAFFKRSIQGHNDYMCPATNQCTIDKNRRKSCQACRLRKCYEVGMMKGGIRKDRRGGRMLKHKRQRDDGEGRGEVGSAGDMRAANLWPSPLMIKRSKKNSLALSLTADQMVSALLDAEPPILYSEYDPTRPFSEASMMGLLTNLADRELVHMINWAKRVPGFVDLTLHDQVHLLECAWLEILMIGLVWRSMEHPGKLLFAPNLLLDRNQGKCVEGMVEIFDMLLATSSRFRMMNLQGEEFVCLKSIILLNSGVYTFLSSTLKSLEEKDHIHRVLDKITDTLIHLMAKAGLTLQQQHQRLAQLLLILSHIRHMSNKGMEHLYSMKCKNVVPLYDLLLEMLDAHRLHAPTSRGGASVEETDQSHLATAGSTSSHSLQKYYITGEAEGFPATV

Regarding `O=S(=O)(O)c1ccccc1`, the Potency entry (in [1]; in [2]; in test [5]; with Aromatase (Homo sapiens)) was “inactive” each time. Further, the molecule was classed as inactive in [3] and in test [4].
On to `CCOC(=O)c1ccc(N)cc1`, for which the Potency entry (in [1]; in test [2]; in [5]; with Aromatase (Homo sapiens)) was “inactive” in each case. Moreover, the result in [3] and in test [4] was inactive.
For the molecule `CCCCCCCCCCN`, the Potency result (in test [1]; in [2]; in test [5]; with Aromatase (Homo sapiens)) was “inactive” in each case. For the same molecule, in test [3], the molecule was classed as inactive.
As to `O=C(O)CCCCCCCCC(=O)O`, the Potency entry (in test [1]; in test [2]; in [5]; in the test with Aromatase (Homo sapiens)) was “inactive” each time. The molecule was classed as inactive in test [3] and in [4].
Regarding `CC(C)(C#N)c1cc(Cn2cncn2)cc(C(C)(C)C#N)c1`, in [4], the outcome was inactive. Besides, in [5], the Potency entry is “inactive”.
Turning to `C=CCc1ccc(OC)c(OC)c1`, the Potency result (in test [1]; in test [2]; in test [5]; in the test with Aromatase (Homo sapiens)) was “inactive” each time. In addition, the result in test [3] and in test [4] was inactive.
On to `C=C(C)CNCC`, for which the Potency result (in test [1]; in test [2]; in test [5]; with Aromatase (Homo sapiens)) was “inactive” in each case. The result in [3] and in [4] was inactive.
For `C[C@]12CCC(=O)C=C1CC[C@@H]1[C@@H]2[C@@H](O)C[C@@]2(C)[C@H]1CC[C@]2(O)C(=O)CO`, the Potency result (in [1]; in test [2]; in test [5]; with Aromatase (Homo sapiens)) was “inactive” each time. The result in test [3] and in [4] was inactive.
For the molecule `CC(C)OP(=O)(CP(=O)(OC(C)C)OC(C)C)OC(C)C`, the Potency entry (in [2]; in [6]; in [7]; in test [5]; in the test with Aromatase (Homo sapiens)) was “inactive” throughout. Further, the outcome in test [3] and in test [4] was inactive.
Consider `C[C@]12CC[C@@H]3c4ccc(O)cc4CC[C@H]3[C@@H]1C[C@@H](O)[C@@H]2O`, for which the Potency entry (in test [1]; in [2]; in test [5]; in the test with Aromatase (Homo sapiens)) was “inactive” throughout. The call in [3] and in test [4] was inactive.
With `Cc1ccc(C(C)C)c(O)c1`, the Potency is 61.1 µM (active) in test [1]; “inactive and 54.5 µM (active)” in the test with Aromatase (Homo sapiens). The outcome in test [3] and in test [4] was inactive. Besides, the Potency entry in test [8], in test [6], in [7] and in test [5] was “inactive” in each case.
As to `CC(CCl)OP(=O)(OC(C)CCl)OC(C)CCl` (stereo not given), the Potency result (in test [8]; in test [6]; in [7]; in [5]; with Aromatase (Homo sapiens)) was “inactive” in each case. The outcome in [4] was inactive.
On to `CC(C)CC(=O)CC(C)CC(C)C` (stereo not given), for which the Potency entry (in test [1]; in test [2]; in [5]; in the test with Aromatase (Homo sapiens)) was “inactive” throughout. Moreover, the result in test [3] and in test [4] was inactive.
As for `NCCNCCN`, the Potency entry (in [1]; in [2]; in [5]; with Aromatase (Homo sapiens)) was “inactive” throughout. In addition, the call in test [3] and in test [4] was inactive.
As to `NCCCCCCN`, the Potency result (in test [1]; in test [2]; in [5]; with Aromatase (Homo sapiens)) was “inactive” throughout. The call in [3] and in test [4] was inactive.
Turning to `c1ccc(Oc2ccccc2)cc1`, the Potency result (in [1]; in test [2]; in [5]; with Aromatase (Homo sapiens)) was “inactive” each time. The result in test [3] and in test [4] was inactive.
As to `CC(C)CCCCCCCOC(=O)CCCCC(=O)OCCCCCCCC(C)C`, the Potency result (in test [1]; in [2]; in [5]; with Aromatase (Homo sapiens)) was “inactive” in each case. The call in test [3] and in [4] was inactive.
For `CCCOC(=O)c1ccccc1`, the Potency result (in test [1]; in test [2]; in test [5]; in the test with Aromatase (Homo sapiens)) was “inactive” in each case. Also, the call in [3] and in test [4] was inactive.
For the molecule `NC(=S)NNC(N)=S`, the Potency entry (in [1]; in [2]; in test [5]; with Aromatase (Homo sapiens)) was “inactive” each time. Also, the result in test [3] and in test [4] was inactive.
`CCO[Si](CCCN)(OCC)OCC`: the Potency result (in test [1]; in [8]; in test [6]; in test [7]; in test [5]; with Aromatase (Homo sapiens)) was “inactive” each time. Besides, the outcome in [4] and in test [9] was inactive.
Take `O=C1c2ccccc2CCc2ccccc21`: the Potency result (in [2]; in test [5]; in the test with Aromatase (Homo sapiens)) was “inactive” throughout. Besides, the call in test [3] and in test [4] was inactive.
With `C=CC[N+](C)(C)CC=C`, the Potency entry (in [1]; in [2]; in test [5]; in the test with Aromatase (Homo sapiens)) was “inactive” throughout. Besides, the molecule was classed as inactive in [3] and in test [4].
Regarding `O=C(O)Cn1c(=O)n(Cc2ccc(Br)cc2F)c(=O)c2ccc(Cl)cc21`, the Potency entry (in [2]; in test [8]; in [6]; in test [7]; with Aromatase (Homo sapiens)) was “inactive” in each case. In addition, the outcome in test [3] and in [4] was inactive.
For the molecule `CC1(C)OC[C@@H]2O[C@@]3(C(=O)O)OC(C)(C)O[C@H]3[C@@H]2O1`, the Potency entry (in test [1]; in test [2]; in [5]; with Aromatase (Homo sapiens)) was “inactive” each time. Further, the molecule was classed as inactive in test [3] and in test [4].
On to `COc1ccc(C)cc1N`, for which the Potency entry (in [2]; in test [8]; in [6]; in test [7]; in test [5]; in the test with Aromatase (Homo sapiens)) was “inactive” in each case. The result in [3], in test [4] and in [9] was inactive.
Take `C=Cc1ccc(C)cc1`: the Potency result (in [2]; in test [5]; with Aromatase (Homo sapiens)) was “inactive” in each case. For the same molecule, the call in test [3] was inactive.
In the case of `COC(=O)c1cccnc1`, the Potency entry (in test [1]; in test [2]; in [5]; with Aromatase (Homo sapiens)) was “inactive” each time. Also, the outcome in test [3] and in [4] was inactive.
Take `CN1C(=O)CC[C@H]1c1cccnc1`: the Potency result (in test [1]; in test [5]; in the test with Aromatase (Homo sapiens)) was “inactive” throughout. In test [4], the result was inactive.
As for `COCCOC(=O)c1ccccc1C(=O)OCCOC`, the Potency result (in [1]; in [2]; in [5]; with Aromatase (Homo sapiens)) was “inactive” throughout. The molecule was classed as inactive in test [3] and in test [4].
Regarding `CC(=O)OC1CC(C)OC(C)O1` (stereo not given), the Potency entry (in test [1]; in [2]; in test [5]; with Aromatase (Homo sapiens)) was “inactive” throughout. The molecule was called inactive in test [3] and in test [4].
For `COc1ccc(OC)cc1`, the Potency result (in [1]; in test [8]; in test [6]; in test [7]; in test [5]; with Aromatase (Homo sapiens)) was “inactive” each time. The molecule was called inactive in [9].
For `O=C1C(c2[nH]c3ccccc3c2O)=Nc2ccccc21`, the Potency entry (in test [1]; in [2]; in [5]; with Aromatase (Homo sapiens)) was “inactive” each time. Moreover, the molecule was classed as inactive in test [3] and in test [4].
On to `CC(O)CC(C)(C)O` (stereo not given), for which the Potency result (in test [1]; in test [2]; in test [5]; with Aromatase (Homo sapiens)) was “inactive” in each case. Also, the molecule was classed as inactive in test [3].
For the molecule `C=C(C)[C@H]1CC=C(C)C(=O)C1`, the Potency entry (in [1]; in [2]; in test [5]; in the test with Aromatase (Homo sapiens)) was “inactive” each time. The call in [3] and in test [4] was inactive.
On to `OCc1cccc(Oc2ccccc2)c1`, for which the Potency result (in [1]; in test [2]; in test [5]; in the test with Aromatase (Homo sapiens)) was “inactive” each time. Further, the call in [3] and in [4] was inactive.
On to `CN/C(=C\[N+](=O)[O-])NCCSCc1csc(CN(C)C)n1`, for which the Potency entry (in [1]; in test [2]; in [5]; with Aromatase (Homo sapiens)) was “inactive” each time. Besides, the molecule was classed as inactive in test [3] and in [4].
